Assay outcomes as filed in PubChem.
FLuc counter: qHTS profiling assay for firefly luciferase inhibitor/activator using purifed enzyme and Km concentrations of substrates (counterscreen for miR-21 project); 6.9% of 360,000 active; Potency, µM (doses to about 57.5 µM), without a hit: at the top dose activity change, negative = inhibition, hits mostly inhibitors; purified FLuc, Km substrates, luminescence inhibition; Luciferin 4-monooxygenase (Photinus pyralis), P08659;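 note: plate controls were vehicle for no effect and reference inhibitor for full effect; nearly all actives have a fitted effect of over 55% in size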
Target sequence (P08659 whole entry, looked up): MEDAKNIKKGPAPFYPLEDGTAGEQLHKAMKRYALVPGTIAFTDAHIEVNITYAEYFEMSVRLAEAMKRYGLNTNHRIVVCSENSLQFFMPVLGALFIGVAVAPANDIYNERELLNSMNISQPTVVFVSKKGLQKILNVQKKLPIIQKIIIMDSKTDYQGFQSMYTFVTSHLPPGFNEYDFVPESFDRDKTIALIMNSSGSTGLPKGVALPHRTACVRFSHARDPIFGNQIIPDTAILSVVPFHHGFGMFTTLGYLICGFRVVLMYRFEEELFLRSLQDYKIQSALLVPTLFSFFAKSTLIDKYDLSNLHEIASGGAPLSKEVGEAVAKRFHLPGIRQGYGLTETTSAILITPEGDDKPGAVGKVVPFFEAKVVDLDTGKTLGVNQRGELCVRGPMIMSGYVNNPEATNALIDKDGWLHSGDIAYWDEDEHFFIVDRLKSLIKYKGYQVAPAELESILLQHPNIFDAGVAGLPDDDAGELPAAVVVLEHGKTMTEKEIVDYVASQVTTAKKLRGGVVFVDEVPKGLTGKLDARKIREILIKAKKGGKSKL
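Biochemical qHTS of compounds, final roughly 60 µM downward over six points, against 10 nM purified firefly luciferase using Km concentrations of substrates (10 uM D-luciferin, 10 uM ATP) in Tris acetate pH 7.5 buffer; luminescence output.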
NPC1 prom act: qHTS Assay for NPC1 Promoter Activators | Huh7 NPC1 promoter luciferase reporter, 24 h | Potency, µM (titrated, usually from 9.22 µM), for inactives: at the highest dose activation, most hits filed as activators | 2.4% of 320,000 active; note: % of control where 0% means no effect; nearly all actives have a fitted effect of over 60% in size
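Stably transfected Huh7 (NPC1 promoter→luciferase), 1500 cells/well in Opti-MEM + 10% FBS, 2 h settle, then compound 24 h at 37 °C. Luminescence after 10 min with Amplite reagent.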
ELG1 genotox: qHTS screen for small molecules that induce genotoxicity in human embryonic kidney (HEK293T) cells expressing luciferase-tagged ELG1. 1.3% of 330,000 active. HEK293T ELG1-luciferase reporter, luminescence, 16 h. Potency, µM (doses to about 46 µM), without a hit: top-dose activity change, positive = activation, usual class: activators. AID 504466, 2011; note: % of control where 0% means no effect; nearly all actives have a fitted effect of over 60% in size
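Reporter readout depends on ELG1 protein level, which increases with genetic stress. After 16 hr compound exposure at 37 °C, luciferase activity was quantified using ONE-Glo.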
KinaseGlo FLuc: Counterscreen for Luciferase (Kinase-Glo TM) Inhibition | Kinase-Glo luciferase, ATP luminescence, 8 min | Potency, µM (series often up to 38.3 µM), without a hit: top-dose activity change, negative = inhibition, usual class: inhibitors | AID 1379, 2008 | 0.28% of 200,000 active; note: % is set by controls: 0 for no effect and ±100 for the full control effect; nearly all actives have a fitted effect of over 60% in size
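Compound is pinned into ATP-containing buffer (10 uM ATP, imidazole pH 7.2, 7 mM MgCl2). Kinase-Glo luciferase reagent is then added. Light output is recorded following an 8-min room-temperature incubation.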
SMN2 splice enh: qHTS Assay for Enhancers of SMN2 Splice Variant Expression. Potency, µM (titrated, usually from 46.1 µM), inactives show at the top dose activity change, positive = activation, actives largely listed as activators. HEK293 SMN2-luciferase splicing reporter, luminescence, 30-36 h. 2.8% of 210,000 active. AID 1458, 2008; note: % of control where 0% means no effect; nearly all actives have a fitted effect of over 55% in size
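HEK293 cells carry an SMN2 minigene-luciferase reporter in which exon 7 inclusion puts luciferase in frame. Cells were seeded at 2000 cells/well, attached for 10-12 hours, then exposed to compounds for 30-36 hours at 37C before ONE-Glo luminescence.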
Rab9 prom act: qHTS Assay for Rab9 Promoter Activators; Potency, µM (top dose mostly 9.22 µM), for the others: at the highest dose activation, negative = inhibition, actives largely listed as activators; 2.8% of 320,000 active; Huh7 Rab9 promoter-luciferase reporter, luminescence, 24 h; note: % of control where 0% means no effect; nearly all actives have a fitted effect of over 60% in size
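Rab9 promoter-driven luciferase in stably transfected Huh7 cells; 1500 cells/well rested 2 h, exposed to compound in DMSO for 24 h at 37 °C, 5% CO2. Luminescence read 10 min after adding luciferase reagent at ambient temperature.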
Starred values were filed as active, the others as inactive; ? = inconclusive; · = not tested or not shown; [ ] = dose if it differs, or a comment. In the library only some 7.3% were active in any assay of this set; here they are far more common. Calls come from the whole dose curve; as a rule, active = well fitted curve in the direction sought with a large enough effect; inconclusive = small, poorly fitted or top-dose-only effect, or another doubt; inactive = no such curve, though single readings can be large; an effect the other way counts as inactive or inconclusive. Potency is the fitted concentration of half-maximal effect.

SMILES	FLuc counter	NPC1 prom act	ELG1 genotox	KinaseGlo FLuc	SMN2 splice enh	Rab9 prom act
NS(=O)(=O)c1ccc2nc(NC(=O)CS(=O)(=O)c3ccccc3)sc2c1	-13%	-3%	-1%[9.26 µM]	·	·	9%
CS(=O)(=O)c1ccc2nc(NC(=O)Nc3ccccc3F)sc2c1	0.54µM*	0.32µM*	?	·	·	1.1µM*
COc1cc(/C=N/N2C(=O)C3C4C=CC(CC4)C3C2=O)ccc1O (stereo not drawn)	?	1%	9%	·	·	6%
Cc1ccccc1CSCCC(=O)NCCC1=CCCCC1	2%	0%	1%	7%	16%	0%
Nc1c(NCc2ccccc2)c2ccccc2oc1=O	4%	0%	-1%	7%	-12%	-4%
CC1CCN(c2ccc(-c3cccc(NC(=O)C(F)(F)F)c3)nn2)CC1	0.24µM*	?	0.13µM*	·	·	0.32µM*
COCCn1c(C)cc(C(=O)CSc2nc3ccccc3c(=O)n2Cc2ccco2)c1C	1.7µM*	3.2µM*	?	0%	7.1µM*	1.3µM*
CCC(C)NC(=O)c1cc(-c2cccc(OC)c2)on1 (stereo not drawn)	13µM*	·	·	·	11µM*	·
Cc1ccc(C(=O)Nc2ccc3c(c2)OCO3)o1	11µM*	2.8µM*	15µM*	?	11µM*	28%[1.84 µM]
CCOC(=O)C1=CN(Cc2cccc(F)c2)S(=O)(=O)N(C)C1c1ccc2ccccc2c1 (stereo not drawn)	·	·	0%	·	·	·
O=C(Nc1ccc(NC(=O)c2ccco2)nc1)c1cccc(F)c1	5.4µM*	0.89µM*	?	·	·	3.2µM*
Cc1ccc(-c2noc(COC(=O)c3ccco3)n2)cc1	9.5µM*	20%	12%	·	·	4%
Cc1ccccc1NC(=O)NCCc1nc2ccccc2[nH]1	-2%	-5%	1%	2%	?	4%
CC(=O)c1cccc(NC(=O)c2ccccc2-c2ccccc2C(=O)O)c1	2%	5%	-5%	·	·	-11%
Cc1ccc(SC[C@H](c2ccccc2)N2CCN(C)CCC2=O)cc1	15µM*	?	?	·	·	2.8µM*
NC(=O)c1ccc(NC(=O)c2ccc(CN3CCOCC3)cc2)cc1	-18%	15%	18%	-4%	22%	-1%
O=c1cc(-c2ccc(Cl)cc2)oc(=O)[nH]1	17µM*	-3%	-1%	·	·	0%
N#Cc1ccccc1OCC(=O)OCC(=O)c1ccc[nH]1	-6%	-6%	-1%	·	·	-5%
COc1cccc(NC(=O)c2ccccc2F)c1	6µM*	4µM*	4.6µM*	·	·	3.5µM*
CN1N=C2c3ccccc3CCCC2C1c1ccc(F)cc1 (stereo not drawn)	12µM*	17%	?	·	·	26%
O=C1CC2(CCN(C(=O)c3ccc(Cl)cc3)CC2)Oc2ccccc21	1%	0%	-4%	·	·	0%
CCC(C)c1ccc(OCc2ccc(C(=O)O)o2)cc1 (stereo not drawn)	3µM*	?	0.41µM*	·	·	?
C=CCSc1ncc(-c2ccccc2)cn1	15µM*	24%	15%	-4%	11%	26%
CCn1c(C)nc2cc(C(=O)N=Nc3c(O)[nH]c4ccccc34)ccc21	6µM*	?	?	-2%	56%	?
COc1ccc(NC2CCCN(C(=O)c3ccc(OC)o3)C2)cc1 (stereo not drawn)	0%	0%	-4%	·	·	12%
SMILES	FLuc counter	NPC1 prom act	ELG1 genotox	KinaseGlo FLuc	SMN2 splice enh	Rab9 prom act
CCOc1ccc(CC(=O)NNC(=O)NC2CCCCC2)cc1	-2%	1%	2%	1%	2%	2%
O=C(N/N=C/c1c[nH]c2ccccc12)c1ccn[nH]1	21µM*	7%	10%	-6%	27%	?
Cc1ncsc1C(=O)N1N=C2/C(=C/c3ccccc3)CCCC2C1c1ccccc1 (stereo not drawn)	-2%	-4%	-16%	-2%	15%	-3%
CCc1cc2c(=O)oc(-c3ccccc3F)nc2s1	3.4µM*	-3%	0%	·	·	-2%
CCOC(=O)C1(C)/C(=N/Nc2cccc(Cl)c2)C(=O)C(=O)N1c1ccccc1 (stereo not drawn)	-8%	2%	-4%	-1%	-9%	3%
C/C(=N/NC(=O)c1cccs1)c1cccs1	11µM*	?	?	·	·	2.5µM*
C[C@]12c3[nH]c4ccc(Cl)cc4c3CCN1C(=O)[C@@H](CC(=O)NCC13CC4CC(CC(C4)C1)C3)C[C@@H]2C(=O)N1CCCCC1	·	·	-1%	·	·	·
O=C(Oc1ccc(C(=S)N2CCOCC2)cc1)c1cccc(Cl)c1	?	1%	-3%	·	·	0%
Cc1cccc(-c2noc(CCc3ccccc3)n2)c1	12µM*	?	?	1%	24%	2.8µM*
COc1ccc(C)cc1S(=O)(=O)Nc1cccc(-c2ccc(N3CCCCCC3)nn2)c1	9.5µM*	0%	2%	·	·	3%
N#Cc1ccccc1NC(=O)CSc1nccn1CCc1ccccc1	21µM*	?	21µM*	-1%	?	?
COc1ccccc1NC(=O)c1sc2nc(-c3cc4cc(Cl)ccc4oc3=O)[nH]c(=O)c2c1C	-4%	·	·	·	·	·
CCN(CC)c1ccc(/C=N/NC(=O)Cc2cccs2)c(O)c1	?	-30%	?	0%	-93%	-39%
Cc1cc2ccccc2n1CCNC(=O)c1ccccc1	21µM*	?	5%	-8%	-54%	?
Nc1nc2ccccc2n1C(=O)c1ccccc1	0.76µM*	?	0.65µM*	11µM*	1.6µM*	0.35µM*
O=C(Nc1ccccn1)c1cc2cc([N+](=O)[O-])ccc2s1	?	2µM*	?	-1%	?	1.4µM*
CCOc1ccc(CCNC(=O)CN2C(=O)COc3ccc(S(=O)(=O)N4CCOCC4)cc32)cc1	6%	-2%	0%	·	·	3%
COc1cc(/C=N/NC(=O)c2cc(-c3ccccc3OC(C)C)nc3ccccc23)ccc1O	-3%	-1%	-7%	4%	?	0%
COc1cccc(NC(=O)Nc2ccc3c(c2)OCO3)c1	7.6µM*	2µM*	?	·	·	1.4µM*
CCC1=Nc2cc(C(=O)O)ccc2Sc2ccccc21	8%	-4%	-4%	1%	-3%	0%
Nc1cc(C(=O)c2ccccc2)ccc1N1CCOCC1	17µM*	?	6%	0%	?	25%
COc1cccc(Nc2ncnc3sc(C)cc23)c1	17µM*	26%	?	·	·	?
COc1ccc(CN2CC(=O)N3[C@H]4c5cc(C)ccc5OC[C@@H]4[C@H](c4ccccc4)[C@]3(C)C2=O)cc1	·	·	-4%	·	·	·
Cc1cc2nc(-c3ccc(NC(=O)C(C)C)cc3)oc2cc1C	0.85µM*	0.45µM*	0.82µM*	4%	2.8µM*	0.63µM*
